Source: PubChem BioAssay
NTR1 agonist – agonists of human neurotensin receptor NTR1 | AID 493036 | actives 0.17% (n = 330,000) | NTR1-U2OS beta-arrestin-GFP spot imaging, agonist mode | activation, % at 20 µM;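 active means activation at or above 40% of the spot to cytoplasm intensity ratio, with at least 20 cells analyzed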;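 further: 0% = DMSO without peptide and 100% = 100 nM NTR1 peptide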
Target sequence (P30989 whole entry, looked up): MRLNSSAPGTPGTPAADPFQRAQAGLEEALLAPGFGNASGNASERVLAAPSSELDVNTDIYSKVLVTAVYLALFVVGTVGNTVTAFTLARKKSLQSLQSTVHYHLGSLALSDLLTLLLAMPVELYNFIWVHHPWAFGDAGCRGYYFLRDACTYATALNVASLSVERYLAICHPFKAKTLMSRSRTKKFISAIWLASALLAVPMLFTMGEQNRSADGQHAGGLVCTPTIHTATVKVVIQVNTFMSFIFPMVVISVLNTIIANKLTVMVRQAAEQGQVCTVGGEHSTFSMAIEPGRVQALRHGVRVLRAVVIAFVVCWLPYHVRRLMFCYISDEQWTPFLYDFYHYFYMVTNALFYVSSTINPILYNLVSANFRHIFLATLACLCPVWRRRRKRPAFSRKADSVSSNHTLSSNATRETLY
Jurkat NFkB inh – lowers PMA/ionomycin-induced NF-kB signal in Jurkat cells. PMA/ionomycin-induced NF-kB luciferase reporter, luminescence. inhibition, % at 4 µM. actives 0.53% (n = 330,000). AID 435003; in the data active means inhibition above about 50%
Mdm2-MdmX inh – disrupts the human Mdm2-MdmX interaction; inhibition, % at 8 µM; O15151+Q00987; SaOS-2 split-luciferase Mdm2/MdmX complementation, luminescence; actives 3% (n = 330,000);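 active means inhibition of at least 50% at 8 µM in the primary screen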
Bfl-1 A1 inh – inhibitors of the anti-apoptotic protein A1, read as caspase activation; actives 0.066% (n = 330,000); MEF A1-2A-BIM cells, Caspase-Glo 3/7 luminescence, 3 h; percent of clofoctol response, vehicle zero; caspase activation, % (no concentration beside the values); AID 2462;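 active means over half of replicate activation scores above 10%, or exactly half above 10 with the replicate mean above 10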
697 NFkB inh – lowers PMA/ionomycin-induced NF-kB signal in 697 B cells; 697 B-cell NF-kB luciferase reporter, 16 h; inhibition, % at 4 µM; actives 0.33% (n = 330,000); AID 435022; in the data active means inhibition above about 35%
Beta cell apopt – blocks beta cell apoptosis. INS-1E cytokine-induced death, ATP luminescence, 48 h; percent of positive-control rescue, neutral wells zero. protection from apoptosis, % (test concentration not listed). actives 0.8% (n = 300,000);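 active means Every replicate reaches about 75%, or at least half do and their mean reaches it too, limit read from the data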;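 further: 0% = cytokine-treated negative control wells and 100% = positive control rescue; higher means more ATP so stronger rescue from cytokine killing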
Jurkat NFkB conf – inhibitors of the PMA/ionomycin-induced NF-kB reporter in Jurkat cells, retest; shares compounds with Jurkat NFkB inh; Jurkat NF-kB luciferase, 16 h; inhibition, % at 4 µM; actives 27% (n = 2,700);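 active means inhibition reaching about 45% at 4 µM in either replicate, limit read from the data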;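 further: plate controls were PMA/ionomycin stimulated DMSO wells for no effect and unstimulated DMSO wells for full effect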
Active calls of the source: *. The list is not random: actives were taken first. Their share in the collection is about 3.8%.

Results for O=C(Nc1nc2ccccc2[nH]1)c1cccc(Cl)c1 ?
NTR1 agonist: -2; Jurkat NFkB inh: -160; Mdm2-MdmX inh: -171; Bfl-1 A1 inh: -4; 697 NFkB inh: -235; Jurkat NFkB conf: -123

What do the screens show for `O=Nc1c(O)n(Cc2ccc(Cl)cc2Cl)c2ccccc12`?
NTR1 agonist: 9; Jurkat NFkB inh: 7; Mdm2-MdmX inh: 36; Bfl-1 A1 inh: 0; 697 NFkB inh: -12; Beta cell apopt: 25

Results for CN(NC(=O)c1ccc(Cl)cc1)c1ncc(C(F)(F)F)cc1Cl ?
NTR1 agonist: 0; Jurkat NFkB inh: -9; Mdm2-MdmX inh: 14; Bfl-1 A1 inh: 1; 697 NFkB inh: 6; Beta cell apopt: -15

What do the screens show for `C/C(=N\NC(=O)c1cccc(N/N=C(\C)c2ccncc2)c1)c1ccncc1`?
NTR1 agonist: 2; Jurkat NFkB inh: -10; Mdm2-MdmX inh: 20; Bfl-1 A1 inh: 0; 697 NFkB inh: 16; Beta cell apopt: 4

Results for Cc1ccc(C(=O)OCC(=O)c2ccccc2)cc1 ?
NTR1 agonist: 1; Jurkat NFkB inh: -169; Mdm2-MdmX inh: -65; Bfl-1 A1 inh: 1; 697 NFkB inh: -120; Beta cell apopt: -1; Jurkat NFkB conf: -63

Results for CC1(C)Cc2c(sc(NC(=O)c3ccc(S(=O)(=O)N4CCCC4)cc3)c2C#N)C(C)(C)N1 ?
NTR1 agonist: 1; Jurkat NFkB inh: -5; Mdm2-MdmX inh: 21; Bfl-1 A1 inh: 0; 697 NFkB inh: -8

Results for COc1ccccc1/C=C1\SC(=S)N(CCC(=O)NNC(=O)c2ccccc2OC)C1=O ?
NTR1 agonist: 1; Jurkat NFkB inh: 7; Mdm2-MdmX inh: 21; Bfl-1 A1 inh: 2; 697 NFkB inh: -3; Beta cell apopt: 1

What do the screens show for `O=C(/C=C/c1cccc(F)c1)N1CCc2ccccc21`?
NTR1 agonist: -1; Jurkat NFkB inh: -197; Mdm2-MdmX inh: -291; Bfl-1 A1 inh: -9; 697 NFkB inh: -245; Beta cell apopt: 8; Jurkat NFkB conf: -140

How did COc1ccc(S(=O)(=O)N2N=C(C)Oc3ccccc3C2=O)cc1 do in these assays?
NTR1 agonist: 2; Jurkat NFkB inh: 53*; Mdm2-MdmX inh: 48; Bfl-1 A1 inh: 1; 697 NFkB inh: -28; Beta cell apopt: 3; Jurkat NFkB conf: 44

How did CCc1nnc(NC(=O)CSc2nc(C3CCCCC3)nc3ccccc23)s1 do in these assays?
NTR1 agonist: 1; Jurkat NFkB inh: 1; Mdm2-MdmX inh: 8; Bfl-1 A1 inh: 0; 697 NFkB inh: 5; Beta cell apopt: 6

How did CCN(CC)S(=O)(=O)c1ccc(NC(=O)c2ccc(CN3CCOCC3)cc2)cc1 do in these assays?
NTR1 agonist: 10; Jurkat NFkB inh: 58*; Mdm2-MdmX inh: 10; Bfl-1 A1 inh: 0; 697 NFkB inh: 5; Beta cell apopt: 3; Jurkat NFkB conf: 58*

How did CN(C)C(CNC(=O)c1ccc(S(=O)(=O)Nc2ccccc2)cc1)c1ccco1 (stereo not given) do in these assays?
NTR1 agonist: 1; Jurkat NFkB inh: 14; Mdm2-MdmX inh: 8; Bfl-1 A1 inh: 0; 697 NFkB inh: -24

Results for NNC(=O)COc1ccccc1F ?
NTR1 agonist: 2; Jurkat NFkB inh: 96*; Mdm2-MdmX inh: 6; Bfl-1 A1 inh: 0; 697 NFkB inh: -1; Beta cell apopt: -3; Jurkat NFkB conf: 2

Results for OCC[C@@H]1C[C@H](O)[C@@H](O)[C@@]2(CCCCO2)O1 ?
NTR1 agonist: 1; Jurkat NFkB inh: -4; Mdm2-MdmX inh: 10; Bfl-1 A1 inh: 1; 697 NFkB inh: -45; Beta cell apopt: -8

Results for CN(C)c1ccc(N=Nc2ccc(S(N)(=O)=O)cc2)cc1 ?
NTR1 agonist: 2; Jurkat NFkB inh: -154; Mdm2-MdmX inh: -73; Bfl-1 A1 inh: 1; 697 NFkB inh: -156; Beta cell apopt: -1; Jurkat NFkB conf: -79

How did C=CCN1c2ccccc2[C@]23C[C@@H](C(=O)OC)N(C(=O)OCC)C2=NC(C(=O)OC)=C(C(=O)OC)[C@H]13 do in these assays?
NTR1 agonist: -3; Jurkat NFkB inh: 10; Mdm2-MdmX inh: 26; Bfl-1 A1 inh: 1; 697 NFkB inh: 15; Beta cell apopt: -1

Results for COc1ccc2c(c1)[nH]c1c(N3CCN(Cc4ccc5c(c4)OCO5)CC3)ncnc12 ?
NTR1 agonist: 43*; Jurkat NFkB inh: 52*; Mdm2-MdmX inh: 25; Bfl-1 A1 inh: -1; 697 NFkB inh: -5; Beta cell apopt: 105*; Jurkat NFkB conf: 58*

Results for NC(=S)N=Nc1c(O)n(Cc2ccc(Br)cc2)c2ccccc12 ?
NTR1 agonist: 16; Jurkat NFkB inh: 60*; Mdm2-MdmX inh: 48; Bfl-1 A1 inh: 0; 697 NFkB inh: -35; Beta cell apopt: 11; Jurkat NFkB conf: 12

What do the screens show for `CCOC(=O)C1CCCN(C(=O)c2cc3c(-c4cccc(OC)c4)nn(C)c3s2)C1` (stereo not given)?
NTR1 agonist: -1; Jurkat NFkB inh: 55*; Mdm2-MdmX inh: 42; Bfl-1 A1 inh: 0; 697 NFkB inh: -15; Jurkat NFkB conf: 11

Results for CC(=O)Nc1ccc(NC(=O)CCc2nc3sc4c(c3c(=O)[nH]2)CCCC4)cc1 ?
NTR1 agonist: 0; Jurkat NFkB inh: 10; Mdm2-MdmX inh: 11; Bfl-1 A1 inh: 0; 697 NFkB inh: 18; Beta cell apopt: 1

What do the screens show for `COc1ccc(N(CC(=O)NC2CCCCC2)S(=O)(=O)c2cccs2)cc1`?
NTR1 agonist: -1; Jurkat NFkB inh: -7; Mdm2-MdmX inh: 0; Bfl-1 A1 inh: 0; 697 NFkB inh: 6; Beta cell apopt: 6

How did Cc1onc(-c2ccccc2Cl)c1C(=O)N[C@@H](C)c1ccccc1 do in these assays?
NTR1 agonist: 2; Jurkat NFkB inh: 4; Mdm2-MdmX inh: -3; Bfl-1 A1 inh: 0; 697 NFkB inh: 9; Beta cell apopt: -7

How did COc1ccccc1NC(=S)NC(=O)/C=C/c1ccco1 do in these assays?
NTR1 agonist: 2; Jurkat NFkB inh: 5; Mdm2-MdmX inh: -11; Bfl-1 A1 inh: 0; 697 NFkB inh: 7

Results for COc1cccc(OC)c1C(=O)Nc1ccccc1Sc1ccccc1 ?
NTR1 agonist: 3; Jurkat NFkB inh: 9; Mdm2-MdmX inh: 22; Bfl-1 A1 inh: 1; 697 NFkB inh: 19; Beta cell apopt: -10

Results for O=C(Nc1ccc2c(c1)CCC2)c1ccccc1 ?
NTR1 agonist: 2; Jurkat NFkB inh: -159; Mdm2-MdmX inh: -214; Bfl-1 A1 inh: -6; 697 NFkB inh: -242; Beta cell apopt: 14; Jurkat NFkB conf: -154

What do the screens show for `CN(c1ccccc1)S(=O)(=O)c1cccc(NC(=O)c2ccc(Cl)c([N+](=O)[O-])c2)c1`?
NTR1 agonist: 13; Jurkat NFkB inh: 63*; Mdm2-MdmX inh: 24; Bfl-1 A1 inh: 0; 697 NFkB inh: -5; Beta cell apopt: 8; Jurkat NFkB conf: 10
